Measurements as given in PubChem BioAssay (EPA / NIEHS).
Records with an inconclusive call do not appear. Calls of active or inactive are those of the source. The calls were made as follows, unless noted: active = hit-call score of the fitted dose curve at least 0.9, where 1 is the maximum; inactive = score below 0.9.

Experiments:
[1] = target: Nuclear respiratory factor 1 (Homo sapiens) (UniProt Q16656); experiment: ATG_NRF1_CIS: Attagene CIS-FACTORIAL HepG2 Assay for human Nuclear Respiratory Factor 1 (NRF1) Orphan Gene (AID 2282987); conditions: HepG2 NRF1 cis-element reporter, Attagene multiplex; actives raise or lower the signal
Procedure, shortened: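 Reporter mRNA induction or loss in HepG2 cells after 24 h dosing; cis-regulated reporter constructs report endogenous transcription-factor activity. Quantified by RT-PCR/capillary electrophoresis fluorescence, DMSO-referenced.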

[2] = target: Myc proto-oncogene protein (Homo sapiens) (UniProt P01106); experiment: ATG_Myc_CIS: Attagene CIS-FACTORIAL HepG2 Assay for human Myelocytomatosis (Myc) Proto-Oncogene Transcription Factor (AID 2282990); conditions: HepG2, Attagene cis-reporter transcription factor activity; actives raise or lower the signal
Procedure, shortened: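 Transiently transfected HepG2 cells bearing cis-promoter reporter units for endogenous transcription factors; 24 h exposure. Reporter mRNA measured by RT-PCR, 6-FAM primer extension, HpaI cut and capillary electrophoresis; bidirectional fit relative to DMSO.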

[3] = ATG_NF_kB_CIS: Attagene CIS-FACTORIAL HepG2 Assay for human Nuclear Factor Kappa B (NF-kB) (AID 2282991); conditions: HepG2 Attagene cis-factorial NF-kB reporter mRNA; actives raise or lower the signal
Procedure, shortened: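 DMSO served as negative control and baseline for bidirectional curve fitting. Transiently transfected HepG2 cells were dosed for 24 h, then reporter transcripts were measured by RT-PCR with capillary electrophoresis detection.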

[4] = ATG_NRF2_ARE_CIS: Attagene CIS-FACTORIAL HepG2 Assay for human Nuclear Factor Erythroid 2 Related Factor 2 (NFR2) response to Antioxidant Response Elements (ARE) (AID 2282992); conditions: HepG2 Attagene ARE/NRF2 reporter, transcription factor activity; actives raise or lower the signal;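 as to AC50: reporter mRNA level measured by RT-PCR and capillary electrophoresis fluorescence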
Procedure, shortened: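 Multiplexed reporter mRNA profiling in HepG2 after a 24 h chemical exposure. Curves fitted in both directions relative to DMSO negative control.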

[5] = ATG_Oct_MLP_CIS: Attagene CIS-FACTORIAL HepG2 Assay for human Octamer-Binding Transcription Factor (Oct) (AID 2282993); conditions: HepG2 Attagene cis-factorial Oct reporter, mRNA; actives raise or lower the signal
Procedure, shortened: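 Read-out: reporter mRNA via RT-PCR plus capillary electrophoresis of 6-FAM-labelled fragments. Transiently transfected HepG2, 24 h exposure, endogenous TF activity on cis elements. Gain or loss of signal fitted relative to DMSO.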

[6] = BSK_3C_TissueFactor: BioMAP Diversity Plus: 3C Assay for Tissue Factor Biomarker Activity (AID 2282997); conditions: BioMAP 3C HUVEC, tissue factor biomarker readout; actives raise or lower the signal
Procedure, shortened: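 HUVEC were treated 24 h, then surface tissue factor measured by ELISA and fitted bidirectionally against DMSO. Parallel SRB total-protein staining assessed overt cytotoxicity at the same time point.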

[7] = BSK_3C_uPAR: BioMAP Diversity Plus: 3C Assay for Urokinase-type plasminogen activator receptor (uPAR) Biomarker Activity (AID 2282998); conditions: BioMAP 3C HUVEC, uPAR biomarker ELISA; actives raise or lower the signal
Procedure, shortened: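 HUVEC primary cells; 24 h post-dose; uPAR by ELISA; gain or loss of signal fitted bidirectionally vs DMSO baseline.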

[8] = BSK_3C_VCAM1: BioMAP Diversity Plus: 3C Assay for Vascular cell adhesion molecule 1 (VCAM1) Biomarker Activity (AID 2282999); conditions: BioMAP 3C HUVEC, VCAM1 ELISA, cytokine-stimulated; actives raise or lower the signal
Procedure, shortened: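 Human umbilical vein endothelial cells (3C system), biomarker read by ELISA 24 h after dosing; bidirectional fit against DMSO baseline. Cytotoxicity tracked by SRB total-protein staining in parallel cultures at biomarker time.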

[9] = BSK_4H_Eotaxin3: BioMAP Diversity Plus: 4H Assay for Eotaxin 3 Biomarker Activity (AID 2283000); conditions: primary human endothelial cells (HUVEC); actives raise or lower the signal
Procedure, shortened: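 Eotaxin-3 (CCL26) levels were measured by ELISA in HUVEC primary cultures 24 h post-dosing. Gain or loss of signal was fitted in both directions, with DMSO serving as baseline and negative control.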

[10] = target: human Peroxisome Proliferator-activated Receptor alpha (PPARa), PPARA (gene 5465) (UniProt Q07869); experiment: ATG_PPARa_TRANS: Attagene TRANS-FACTORIAL HepG2 Assay for human Peroxisome Proliferator-activated Receptor alpha (PPARa) (AID 2283001; active = hit-call score of the fitted dose curve at least 0.9, where 1 is the maximum)
Procedure, shortened: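 Measures transcriptional activity of an exogenous chimeric PPARa-Gal4 protein in transiently transfected HepG2 cells after 24 h dosing. Reporter mRNA quantified via RT-PCR and capillary electrophoresis; DMSO served as negative control.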

[11] = target: human Peroxisome Proliferator-activated Receptor delta (PPARd), PPARD (gene 5467) (UniProt Q03181); experiment: ATG_PPARd_TRANS: Attagene TRANS-FACTORIAL HepG2 Assay for human Peroxisome Proliferator-activated Receptor delta (PPARd) (AID 2283002; active = hit-call score of the fitted dose curve at least 0.9, where 1 is the maximum)
Procedure, shortened: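 HepG2 cells transiently transfected with GAL4-UAS multiplexed reporter units driven by exogenous chimeric NR-GAL4 proteins; 24 h compound exposure. Reporter mRNA measured by RT-PCR, 6-FAM primer extension, HpaI digestion and capillary electrophoresis; gain of signal fitted relative to DMSO.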

[12] = read-out: Intercellular Adhesion Molecule 1 (ICAM1), ICAM1 (gene 3383); experiment: BSK_3C_ICAM1: BioMAP Diversity Plus: 3C Assay for Intercellular Adhesion Molecule 1 (ICAM1) Biomarker Activity (AID 2283003); conditions: primary human endothelial cells (HUVEC); actives raise or lower the signal
Procedure, shortened: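 Human vascular endothelial primary cells, 3C conditions, 24 h treatment. ICAM-1 by ELISA.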

[13] = target: human Retinoic Acid Receptor beta (RARb), RARB (gene 5915) (UniProt P10826); experiment: ATG_RARb_TRANS: Attagene TRANS-FACTORIAL HepG2 Assay for human Retinoic Acid Receptor beta (AID 2283004; active = hit-call score of the fitted dose curve at least 0.9, where 1 is the maximum)
Procedure, shortened: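 HepG2 cells were transiently transfected with GAL4-UAS reporter units that report activity of exogenous chimeric NR-Gal4 proteins, then exposed to compound for 24 h. Reporter mRNA was quantified by RT-PCR with capillary electrophoresis fluorescence, as gain of signal over DMSO.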

[14] = target: Retinoic acid receptor alpha (Homo sapiens) (UniProt P10276); experiment: ATG_RARa_TRANS: Attagene TRANS-FACTORIAL HepG2 Assay for human Retinoic Acid Receptor alpha (RARa) (AID 2283005; active = hit-call score of the fitted dose curve at least 0.9, where 1 is the maximum;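 as to AC50: potency for increased reporter signal meaning RARa activation over DMSO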)
Procedure, shortened: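 HepG2 transiently transfected with multiplex GAL4-UAS reporter units including a human RARa–GAL4 chimera; 24 h compound exposure. Reporter mRNA quantified by RT-PCR, 6-FAM labeling and capillary electrophoresis; gain of signal versus DMSO.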

[15] = target: Peroxisome proliferator-activated receptor gamma (Homo sapiens) (UniProt P37231); experiment: ATG_PPARg_TRANS: Attagene TRANS-FACTORIAL HepG2 Assay for human Peroxisome Proliferator-activated Receptor-gamma (PPARg) (AID 2283007; active = hit-call score of the fitted dose curve at least 0.9, where 1 is the maximum)
Procedure, shortened: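 Chimeric NR-Gal4 transactivation is measured in transiently transfected HepG2 cells by reporter mRNA induction at 24 h. Detection uses RT-PCR with fluorescent labelling and capillary electrophoresis; DMSO defines baseline.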

[16] = target: Nuclear receptor subfamily 1 group I member 2 (Homo sapiens) (UniProt O75469); experiment: ATG_PXR_TRANS: Attagene TRANS-FACTORIAL HepG2 Assay for human Pregnane X Receptor (PXR) (AID 2283008; active = hit-call score of the fitted dose curve at least 0.9, where 1 is the maximum)
Procedure, shortened: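 Measures mRNA induction of a GAL4-UAS-driven reporter in human HepG2 cells transiently expressing PXR fused to Gal4, following 24 h treatment. DMSO served as negative control and baseline.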

[17] = target: human Retinoic Acid Receptor gamma (RARg), RARG (gene 5916) (UniProt P13631); experiment: ATG_RARg_TRANS: Attagene TRANS-FACTORIAL HepG2 Assay for human Retinoic Acid Receptor gamma (RARg) (AID 2283009; active = hit-call score of the fitted dose curve at least 0.9, where 1 is the maximum)
Procedure, shortened: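 HepG2, RARg-GAL4 TRANS system, 24 h exposure; reporter mRNA by RT-PCR + CE fluorescence; increase over DMSO.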

[18] = target: Cellular tumor antigen p53 (Homo sapiens) (UniProt P04637); experiment: ATG_p53_CIS: Attagene CIS-FACTORIAL HepG2 Assay for human p53 Transcription Factor (AID 2282994); conditions: HepG2 p53 cis-element reporter, Attagene mRNA; actives raise or lower the signal
Procedure, shortened: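 Multiplexed reporter mRNA assay in human HepG2 liver cells; cis-regulated units report endogenous factor activity. Values come from bidirectional curve fitting against DMSO negative control after 24 h treatment.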

[19] = BSK_3C_Proliferation: Cell Proliferation Assessment in the BioMAP Diversity Plus: 3C Assay (AID 2283006); conditions: primary human endothelial cells (HUVEC);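 as to AC50: potency may reflect either rise or fall in cell number versus DMSO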
Procedure, shortened: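 Proliferation of human vascular endothelial primary cells after 48 h dosing, quantified as SRB-stained protein at 560 nm relative to DMSO.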

Measured: AC50

Sequence of Cellular tumor antigen p53 (Homo sapiens) (P04637 whole entry, looked up): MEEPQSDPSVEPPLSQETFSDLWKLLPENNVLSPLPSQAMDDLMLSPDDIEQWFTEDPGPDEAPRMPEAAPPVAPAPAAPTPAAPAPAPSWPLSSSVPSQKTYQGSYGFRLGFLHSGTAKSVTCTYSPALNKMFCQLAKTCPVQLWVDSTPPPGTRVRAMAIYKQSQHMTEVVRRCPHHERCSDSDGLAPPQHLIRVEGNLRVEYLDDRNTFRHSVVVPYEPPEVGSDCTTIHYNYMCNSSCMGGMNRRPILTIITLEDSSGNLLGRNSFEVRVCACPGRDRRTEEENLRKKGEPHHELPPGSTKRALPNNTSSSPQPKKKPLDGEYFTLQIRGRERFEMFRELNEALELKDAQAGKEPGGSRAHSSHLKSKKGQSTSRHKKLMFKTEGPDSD
Sequence of Nuclear respiratory factor 1 (Homo sapiens) (Q16656 whole entry, looked up): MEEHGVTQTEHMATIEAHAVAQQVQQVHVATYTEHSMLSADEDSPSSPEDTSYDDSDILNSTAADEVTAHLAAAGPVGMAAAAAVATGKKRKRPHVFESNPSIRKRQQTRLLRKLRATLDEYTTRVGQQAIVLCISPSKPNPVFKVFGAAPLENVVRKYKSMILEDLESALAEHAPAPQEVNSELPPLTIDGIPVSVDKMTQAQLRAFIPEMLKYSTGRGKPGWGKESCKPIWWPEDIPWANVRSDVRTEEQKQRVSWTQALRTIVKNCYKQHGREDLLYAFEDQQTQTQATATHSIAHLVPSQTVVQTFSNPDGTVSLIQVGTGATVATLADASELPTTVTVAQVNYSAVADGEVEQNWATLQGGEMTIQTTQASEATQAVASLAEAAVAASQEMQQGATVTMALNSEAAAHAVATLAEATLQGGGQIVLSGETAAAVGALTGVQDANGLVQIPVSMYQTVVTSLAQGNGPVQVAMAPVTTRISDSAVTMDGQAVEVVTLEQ
Sequence of Retinoic acid receptor alpha (Homo sapiens) (P10276 whole entry, looked up, the tested form may be a part): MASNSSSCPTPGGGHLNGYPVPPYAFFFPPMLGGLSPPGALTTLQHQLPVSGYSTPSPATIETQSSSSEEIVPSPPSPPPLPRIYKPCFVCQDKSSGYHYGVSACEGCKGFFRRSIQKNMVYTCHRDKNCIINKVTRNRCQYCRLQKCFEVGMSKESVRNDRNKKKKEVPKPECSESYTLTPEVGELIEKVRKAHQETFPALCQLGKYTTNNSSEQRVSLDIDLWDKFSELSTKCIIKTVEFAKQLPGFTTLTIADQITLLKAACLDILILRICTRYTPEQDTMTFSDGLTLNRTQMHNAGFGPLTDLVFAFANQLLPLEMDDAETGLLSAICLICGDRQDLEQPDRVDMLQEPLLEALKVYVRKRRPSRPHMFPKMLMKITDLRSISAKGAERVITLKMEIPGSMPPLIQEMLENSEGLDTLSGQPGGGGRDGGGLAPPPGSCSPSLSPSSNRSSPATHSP
Sequence of human Retinoic Acid Receptor gamma (RARg), RARG (gene 5916) (P13631 whole entry, looked up, the tested form may be a part): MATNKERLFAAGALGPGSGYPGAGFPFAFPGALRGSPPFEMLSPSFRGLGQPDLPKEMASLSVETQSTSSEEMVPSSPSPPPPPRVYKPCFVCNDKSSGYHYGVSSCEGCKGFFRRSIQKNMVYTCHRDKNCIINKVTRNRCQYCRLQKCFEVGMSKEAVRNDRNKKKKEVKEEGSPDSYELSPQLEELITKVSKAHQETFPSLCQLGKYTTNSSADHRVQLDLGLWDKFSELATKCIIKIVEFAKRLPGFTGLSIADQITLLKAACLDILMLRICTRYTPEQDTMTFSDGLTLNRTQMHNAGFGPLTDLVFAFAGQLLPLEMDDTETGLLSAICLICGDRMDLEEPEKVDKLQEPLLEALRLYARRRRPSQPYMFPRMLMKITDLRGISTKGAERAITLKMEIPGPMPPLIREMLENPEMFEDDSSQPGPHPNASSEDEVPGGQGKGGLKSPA
Sequence of Myc proto-oncogene protein (Homo sapiens) (P01106 whole entry, looked up): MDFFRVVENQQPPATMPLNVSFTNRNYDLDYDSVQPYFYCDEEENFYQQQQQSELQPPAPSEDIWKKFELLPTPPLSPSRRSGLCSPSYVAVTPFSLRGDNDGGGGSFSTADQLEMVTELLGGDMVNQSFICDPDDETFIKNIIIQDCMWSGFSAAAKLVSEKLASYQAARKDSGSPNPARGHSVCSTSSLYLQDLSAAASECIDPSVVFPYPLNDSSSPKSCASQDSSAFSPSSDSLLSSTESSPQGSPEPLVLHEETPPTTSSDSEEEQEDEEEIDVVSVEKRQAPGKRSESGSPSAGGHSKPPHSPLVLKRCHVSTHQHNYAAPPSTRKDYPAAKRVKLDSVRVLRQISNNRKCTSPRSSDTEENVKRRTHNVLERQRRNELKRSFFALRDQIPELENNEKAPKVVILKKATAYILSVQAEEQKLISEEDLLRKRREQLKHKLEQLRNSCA
Sequence of Nuclear receptor subfamily 1 group I member 2 (Homo sapiens) (O75469 whole entry, looked up, the tested form may be a part): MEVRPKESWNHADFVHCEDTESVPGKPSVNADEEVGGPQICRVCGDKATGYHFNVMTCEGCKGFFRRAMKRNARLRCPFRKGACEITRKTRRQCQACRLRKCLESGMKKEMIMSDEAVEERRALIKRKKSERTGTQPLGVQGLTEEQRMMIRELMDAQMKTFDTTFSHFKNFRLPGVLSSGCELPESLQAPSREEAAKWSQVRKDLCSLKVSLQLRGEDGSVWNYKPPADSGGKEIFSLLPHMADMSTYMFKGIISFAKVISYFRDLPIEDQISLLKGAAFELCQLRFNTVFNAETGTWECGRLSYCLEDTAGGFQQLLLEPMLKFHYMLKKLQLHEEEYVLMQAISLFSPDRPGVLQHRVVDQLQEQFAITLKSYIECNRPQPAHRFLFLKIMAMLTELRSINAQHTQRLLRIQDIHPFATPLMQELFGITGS
Sequence of human Peroxisome Proliferator-activated Receptor delta (PPARd), PPARD (gene 5467) (Q03181 whole entry, looked up, the tested form may be a part): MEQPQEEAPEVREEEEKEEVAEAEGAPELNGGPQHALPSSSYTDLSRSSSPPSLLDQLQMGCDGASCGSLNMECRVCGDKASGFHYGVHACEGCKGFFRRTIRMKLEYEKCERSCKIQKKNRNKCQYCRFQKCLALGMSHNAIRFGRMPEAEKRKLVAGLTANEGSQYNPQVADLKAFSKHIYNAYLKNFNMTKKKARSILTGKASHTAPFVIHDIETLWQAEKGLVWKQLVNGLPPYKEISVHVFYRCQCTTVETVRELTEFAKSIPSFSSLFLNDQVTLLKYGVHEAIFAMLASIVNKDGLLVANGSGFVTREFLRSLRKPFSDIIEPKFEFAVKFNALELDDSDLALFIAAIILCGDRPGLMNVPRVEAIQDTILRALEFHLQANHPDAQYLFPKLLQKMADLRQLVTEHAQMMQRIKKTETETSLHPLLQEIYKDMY
Sequence of Peroxisome proliferator-activated receptor gamma (Homo sapiens) (P37231 whole entry, looked up, the tested form may be a part): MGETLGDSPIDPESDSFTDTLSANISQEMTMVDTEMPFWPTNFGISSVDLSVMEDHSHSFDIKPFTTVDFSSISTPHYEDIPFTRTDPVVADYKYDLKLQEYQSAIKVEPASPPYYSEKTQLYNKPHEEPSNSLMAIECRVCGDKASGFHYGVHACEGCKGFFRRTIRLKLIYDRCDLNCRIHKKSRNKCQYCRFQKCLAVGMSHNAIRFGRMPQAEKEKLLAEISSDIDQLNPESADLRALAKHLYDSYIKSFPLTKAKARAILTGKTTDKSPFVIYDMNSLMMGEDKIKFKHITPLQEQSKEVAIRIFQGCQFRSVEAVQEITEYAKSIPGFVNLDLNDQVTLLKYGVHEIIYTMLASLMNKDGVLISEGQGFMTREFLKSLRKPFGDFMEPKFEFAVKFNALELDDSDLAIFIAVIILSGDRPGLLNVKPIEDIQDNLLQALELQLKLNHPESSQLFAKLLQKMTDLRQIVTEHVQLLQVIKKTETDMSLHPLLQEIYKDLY
Sequence of human Retinoic Acid Receptor beta (RARb), RARB (gene 5915) (P10826 whole entry, looked up, the tested form may be a part): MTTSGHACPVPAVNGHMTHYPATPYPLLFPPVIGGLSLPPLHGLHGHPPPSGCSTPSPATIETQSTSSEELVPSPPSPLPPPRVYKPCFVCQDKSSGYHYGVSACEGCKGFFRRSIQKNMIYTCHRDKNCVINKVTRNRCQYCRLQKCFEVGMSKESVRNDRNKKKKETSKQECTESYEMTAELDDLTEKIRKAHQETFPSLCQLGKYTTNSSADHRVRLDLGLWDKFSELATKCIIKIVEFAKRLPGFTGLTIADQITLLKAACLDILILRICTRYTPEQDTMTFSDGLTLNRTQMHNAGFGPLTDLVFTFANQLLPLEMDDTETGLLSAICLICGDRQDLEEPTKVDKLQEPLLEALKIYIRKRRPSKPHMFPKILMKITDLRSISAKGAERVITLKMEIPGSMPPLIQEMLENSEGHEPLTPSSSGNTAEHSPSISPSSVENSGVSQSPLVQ
Sequence of human Peroxisome Proliferator-activated Receptor alpha (PPARa), PPARA (gene 5465) (Q07869 whole entry, looked up, the tested form may be a part): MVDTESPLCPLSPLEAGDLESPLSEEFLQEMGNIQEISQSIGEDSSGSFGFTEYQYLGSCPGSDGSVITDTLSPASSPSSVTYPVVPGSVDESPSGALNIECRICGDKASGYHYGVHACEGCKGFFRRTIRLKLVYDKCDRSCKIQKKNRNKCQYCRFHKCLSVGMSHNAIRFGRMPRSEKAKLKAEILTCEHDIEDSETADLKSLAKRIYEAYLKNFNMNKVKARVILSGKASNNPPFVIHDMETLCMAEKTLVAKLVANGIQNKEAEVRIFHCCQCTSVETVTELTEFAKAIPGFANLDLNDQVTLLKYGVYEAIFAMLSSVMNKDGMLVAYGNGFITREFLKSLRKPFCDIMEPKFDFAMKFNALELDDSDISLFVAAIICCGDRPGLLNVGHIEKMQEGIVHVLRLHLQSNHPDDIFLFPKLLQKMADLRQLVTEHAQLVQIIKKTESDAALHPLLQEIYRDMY

C=C(C)[C@H]1Cc2c(ccc3c2O[C@@H]2COc4cc(OC)c(OC)cc4[C@@H]2C3=O)O1
active: [3] 0.063 µM | [4] 0.00527 µM | [5] 0.0306 µM | [6] 8.69 µM | [7] 7.25 µM | [8] 20 µM | [9] 20 µM
not listed: [18] | [19]
inactive: all other assays above

O=c1ccc(=O)[nH][nH]1
not listed: [6] | [11] | [13] | [14] | [15] | [17]
inactive: all other assays above

CCCCN(CC)c1c([N+](=O)[O-])cc(C(F)(F)F)cc1[N+](=O)[O-]
active: [4] 6.46 µM | [5] 12.7 µM | [16] 14.4 µM
not listed: [6] | [11] | [19]
inactive: all other assays above

Nc1nc(N)nc(NC2CC2)n1
not listed: [6] | [15] | [19]
inactive: all other assays above

CCC(CC)Nc1c([N+](=O)[O-])cc(C)c(C)c1[N+](=O)[O-]
inactive: [1] | [2] | [3] | [5] | [7] | [9] | [11] | [12]
active: [4] 14.4 µM | [18] 72.9 µM | [8] 17.1 µM | [15] 73.2 µM | [16] 27.6 µM

COc1cccc(C(=O)NN(C(=O)c2cc(C)cc(C)c2)C(C)(C)C)c1C
not listed: [6] | [10] | [11] | [15] | [17]
inactive: all other assays above

CCOP(=S)(OCC)SCCSCC
active: [4] 33.7 µM
not listed: [6] | [15] | [17]
inactive: all other assays above

CCCOCC(=Nc1ccc(Cl)cc1C(F)(F)F)n1ccnc1
active: [4] 7 µM | [7] 31.7 µM | [8] 33.6 µM | [9] 34.4 µM | [12] 29.7 µM | [14] 1.1 µM | [19] 33.4 µM
not listed: [6] | [11] | [15]
inactive: all other assays above
